In PubChem BioAssay (NCI):
Compounds without any hit were thinned out: in the full panel of roughly 79,000, 15% have a hit. No stated cut-off is given here; in the data, active means growth inhibition above about 70%; inactive means the rest.

Key:
[1] = NCI Yeast Anticancer Drug Screen. Data for the rad50 strain (AID 155);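 further: 0% = growth of vehicle-only cultures of the same strain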; details: S. cerevisiae rad50 strain growth inhibition; at 50.0 µM; active compounds read high
Outline: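 Genetically altered yeast (DNA repair pathway); compound treatment; growth inhibition vs vehicle ctrl.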

[2] = NCI Yeast Anticancer Drug Screen. Data for the mec2-1 strain (AID 157); details: S. cerevisiae mec2-1 strain, at 50.0 µM, active compounds read high
Outline: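 Test agents were screened against the mec2-1 yeast strain, with defined DNA repair or cell cycle alteration. Growth was scored as inhibition against vehicle-only controls.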

[3] = NCI Yeast Anticancer Drug Screen. Data for the sgs1 mgt1 strain (AID 161);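 further: 0% = growth of cultures given vehicle only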; details: S. cerevisiae sgs1 mgt1 strain, at 50.0 µM, active compounds read high
Outline: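 Mutant yeast exposed to compound; growth scored against vehicle-only wells.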

[4] = NCI Yeast Anticancer Drug Screen. Data for the cln2 rad14 strain (AID 165);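 further: 0% = growth equal to vehicle treated cultures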; details: S. cerevisiae cln2 rad14 strain, at 50.0 µM, active compounds read high
Outline: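 Growth of compound-exposed yeast (cln2 rad14 genotype) measured and expressed as inhibition relative to vehicle.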

[5] = NCI Yeast Anticancer Drug Screen. Data for the bub3 strain (AID 167); details: S. cerevisiae bub3 mutant strain, at 50.0 µM, active compounds read high
Outline: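 Yeast carrying a defined mutation is treated with each compound, and growth is compared with that of vehicle-exposed cells to give inhibition.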

[6] = NCI Yeast Anticancer Drug Screen. Data for the mlh1 rad18 strain (AID 175); details: S. cerevisiae mlh1 rad18 strain growth inhibition; at 50.0 µM; active compounds read high
Outline: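 In this whole-cell yeast screen, a strain with altered DNA damage repair is challenged with compound, and its growth is measured against matched vehicle-treated controls.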

Measured: growth inhibition

O=C(O)CNc1ncnc2[nH]ncc12
inactive: [1] 7% | [2] -25.1% | [3] 2.85% | [4] 3.8% | [5] -8.1% | [6] 6%

O=C1CN(/N=C/c2ccc(-c3ccc(Cl)c(Cl)c3)o2)C(=O)N1
inactive: [1] 28.9% | [2] 14.4% | [3] 29.1% | [4] 3.2% | [5] 10% | [6] 5.5%

CCCCCCCCCCCC(=O)Nc1ccc(NC(C)=O)cc1
inactive: [1] 8.25% | [2] 25.1% | [3] 22.6% | [4] -14% | [5] 24.9% | [6] 23.9%

COc1ccc(C(O)C2c3c(cc4c(c3OC)OCO4)CCN2C)c(CO)c1OC (centres undefined)
inactive: [1] 14.4% | [2] 12.8% | [3] 17.6% | [4] 37.5% | [5] 17.9% | [6] 7.45%

C[n+]1cccc2cc([N+](=O)[O-])ccc21
inactive: [1] -21.6% | [2] -6.8% | [3] 4.35% | [4] -77.7% | [5] 3.9% | [6] -13.3%

CCOC(=O)Nc1c2ccccc2c(NC(=O)OCC)c2cc(Cl)ccc12
inactive: [1] 4.2% | [2] -1.75% | [3] 3.75% | [4] 3.25% | [5] 2.85% | [6] 19.8%

CC(CCOS(C)(=O)=O)OS(C)(=O)=O (centres undefined)
inactive: [1] 8.25% | [2] -5.2% | [3] 1.25% | [4] -3.25% | [5] 8.95% | [6] -7.6%

CCC(SC(C)=O)C(=O)O (centres undefined)
inactive: [1] 13% | [2] -16.1% | [3] 2.65% | [4] 14.4% | [5] -2.05% | [6] 9.5%

CC(C)=CCNc1nc(Cl)nc2nc[nH]c12
inactive: [1] -28.1% | [2] -8% | [3] -59% | [4] -14.5% | [5] -19.4% | [6] -67.7%

COCCCNc1ccc([N+](=O)[O-])cn1
inactive: [1] -21.4% | [2] -40.6% | [3] -20.4% | [4] 2.2% | [5] -13% | [6] -14.4%

O=C(NC1c2ccccc2CCc2ccccc21)C(F)(F)F
inactive: [1] 27.7% | [2] -7.75% | [3] 14.5% | [4] 3.05% | [5] 15.3% | [6] 22.6%

O=C(O)/C(Cl)=C(\Cl)C(=O)NC1C2CC3CC(C2)CC1C3 (centres undefined)
inactive: [1] 14.4% | [2] 10.3% | [3] 13.8% | [4] 28.8% | [5] 3.6% | [6] 19.6%

COc1cccc(CN2C(=O)NC(C)(C)C2O)c1 (centres undefined)
inactive: [1] -12.2% | [2] 28.4% | [3] 10.3% | [4] -5.75% | [5] 11.6% | [6] 10.2%

CC1=CC2C3C(=O)NC(=O)C3C1C1C3C(=O)NC(=O)C3C21 (centres undefined)
inactive: [1] -25% | [2] -3.9% | [3] 1.2% | [4] -18.6% | [5] 2.45% | [6] 16.4%

CC[n+]1ccc(C#N)cc1
inactive: [1] 19.9% | [2] -3.25% | [3] 7.85% | [4] 7.9% | [5] 2.6% | [6] 16.9%

COc1ccc(/C=C/C(C)=O)c(OC)c1
inactive: [1] 3% | [2] -12.3% | [3] 2.15% | [4] -20.6% | [5] 0.05% | [6] -4.95%

O=C(O)c1ncnn1-c1ccccc1
inactive: [1] 4.7% | [2] 18.9% | [3] 17.4% | [4] -5.95% | [5] 18.8% | [6] 1.55%

Cc1cc(N(CCC#N)CCC#N)ccc1N=Nc1ccccc1[N+](=O)[O-]
inactive: [1] -44.7% | [2] -38.1% | [3] -13.3% | [4] 12.8% | [5] -32% | [6] -24.1%

CCCCC(C(=O)O)C(=O)O
inactive: [1] -15.3% | [2] -13.4% | [3] -21.8% | [4] 1.1% | [5] -2.05% | [6] -18.4%

OC(CNc1ncccn1)(c1ccccc1)c1ccccc1
inactive: [1] -0.25% | [2] -24.8% | [3] -0.7% | [4] 13% | [5] 8.8% | [6] -17.1%

c1csc(C2Nc3ccccc3N2)c1
inactive: [1] 17.6% | [2] -4.1% | [3] 25.6% | [4] 15.2% | [5] 0.5% | [6] 20.4%

N#CCc1c(F)c(F)c(F)c(F)c1F
inactive: [1] 6.8% | [2] 5.75% | [3] 14.4% | [4] 3.2% | [5] 10.5% | [6] 2.6%

C/C(=N\NC(N)=O)c1ccc(Cl)c(-n2cccc2)c1
inactive: [1] 12.3% | [2] 3.65% | [3] 32.7% | [4] 14.3% | [5] 32.1% | [6] 31.2%

CNCC(N)=O
inactive: [1] -0.05% | [2] 5.95% | [3] 15.3% | [4] -2.95% | [5] -2.4% | [6] 33%

COc1ccc2c(c1)CN(C)c1ccc(OC)cc1CN2C
inactive: [1] 10.7% | [2] -18.6% | [3] 12.2% | [4] 12.4% | [5] 12.5% | [6] 24.6%

Cc1ccc(S(=O)(=O)NNC(=O)Nc2cccc(C(F)(F)F)c2)cc1
inactive: [1] 24.4% | [2] -18% | [3] 18.1% | [4] -2.15% | [5] -0.3% | [6] 54.7%

COc1ccc(S(=O)c2coc3ccccc3c2=O)cc1 (centres undefined)
inactive: [1] 32.4% | [2] -9.05% | [3] 28.1% | [4] 14.7% | [5] 28.1% | [6] 20.9%

COCN1COCN(C)C1=O
inactive: [1] 8.5% | [2] 7.3% | [3] -1.55% | [4] 11.6% | [5] 23.9% | [6] 9.1%

COC1CCCC2CC3=C(CCCC3)OC21 (centres undefined)
inactive: [1] -6.45% | [2] 3.5% | [3] 5.1% | [4] -101% | [5] -14% | [6] -13.5%

CCC(CC)C(=O)NC(=O)NC
inactive: [1] -4.85% | [2] -16.5% | [3] -21.2% | [4] -25.1% | [5] -8.05% | [6] 21%

O=[N+]([O-])c1ccc(CS(=O)(=O)c2ccccc2)o1
inactive: [1] 21.4% | [2] -1.45% | [3] 24.5% | [4] -15.9% | [5] 1.15% | [6] 4.6%

O=C1CC(c2ccccc2)C(c2ccccc2)C1C(=O)OCCc1ccccc1 (centres undefined)
inactive: [1] 36% | [2] 2.85% | [3] 2.45% | [4] 1.5% | [5] -16.9% | [6] 1.3%

CC(=O)Nc1c(CCCCc2ccccc2)[nH]c(=O)[nH]c1=O
inactive: [1] 1.8% | [2] 22.5% | [3] 25.8% | [4] 1.4% | [5] 17% | [6] -0.95%

CC/C(C)=C1/CC(C)(C)N=C1C
inactive: [1] -11.7% | [2] -43.5% | [3] -10% | [4] -20.6% | [5] -12.2% | [6] -22.6%

O=C(NC(CO)CO)c1ccc2cc(C(=O)N3CC(CCl)c4ccc([N+](=O)[O-])cc43)[nH]c2c1 (centres undefined)
inactive: [1] 42.6% | [2] -35.8% | [3] -22.4% | [4] -7.95% | [5] -36.1% | [6] -72.8%

O=C1NC(=S)N/C1=C\c1ccco1
inactive: [1] 21.9% | [2] 10.2% | [3] 0.5% | [4] 15.2% | [5] 26.5% | [6] 32%

CCCCC(=O)N[C@H]1C[C@H]2CC[C@@]1(C)C2(C)C
inactive: [1] -23.2% | [2] 7.5% | [3] -16.6% | [4] -4.05% | [5] 10.9% | [6] -11.8%

Cc1ccc(-n2nnc(-c3ccc(Cl)c(Cl)c3)n2)cc1
inactive: [1] -30.9% | [2] -40.8% | [3] -4.45% | [4] -12.1% | [5] -18.6% | [6] -31.5%

COC(=O)Nc1cccc(OC(=O)NC2CCCCC2)c1
inactive: [1] 12.1% | [2] 32.7% | [3] 15.1% | [4] 4.25% | [5] 33.8% | [6] 16.4%
